Data taken from ChEMBL document CHEMBL1961873, “Compounds: GSK PKIS; Assays: Nanosyn kinase panel” (2012).

Assays:
[1] = molecular target: Sphingosine kinase 1 (Homo sapiens) (UniProt Q9NYA1); conditions: at 1 µM;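 further: mean SPHK1 inhibition value reported from the GSK PKIS kinase panel screen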
[2] = molecular target: T1, Sphingosine kinase 2 (Homo sapiens) (UniProt Q9NRA0); conditions: at 0.1 µM
T1 sequence (whole entry): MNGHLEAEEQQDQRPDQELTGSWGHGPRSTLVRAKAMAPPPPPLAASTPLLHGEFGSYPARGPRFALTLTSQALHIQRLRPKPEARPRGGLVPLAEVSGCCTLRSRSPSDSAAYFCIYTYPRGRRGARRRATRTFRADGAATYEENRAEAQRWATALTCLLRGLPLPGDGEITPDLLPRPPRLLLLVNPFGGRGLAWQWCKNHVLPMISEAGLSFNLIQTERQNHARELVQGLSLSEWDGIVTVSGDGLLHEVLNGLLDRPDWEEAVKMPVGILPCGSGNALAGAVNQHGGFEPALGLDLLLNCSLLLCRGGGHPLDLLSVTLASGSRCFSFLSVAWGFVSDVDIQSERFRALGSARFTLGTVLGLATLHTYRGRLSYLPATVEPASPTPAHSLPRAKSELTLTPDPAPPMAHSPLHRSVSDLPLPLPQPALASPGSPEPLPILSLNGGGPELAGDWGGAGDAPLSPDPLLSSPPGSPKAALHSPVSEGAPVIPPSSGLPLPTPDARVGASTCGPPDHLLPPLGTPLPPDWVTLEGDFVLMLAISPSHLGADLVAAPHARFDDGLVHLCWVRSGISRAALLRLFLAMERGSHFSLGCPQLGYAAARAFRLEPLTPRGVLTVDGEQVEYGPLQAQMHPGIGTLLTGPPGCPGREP

[3] = molecular target: T1, Sphingosine kinase 2 (Homo sapiens); conditions: at 1 µM
[4] = molecular target: Casein kinase II subunit alpha (Homo sapiens) (UniProt P68400); conditions: at 0.1 µM
Sequence of Casein kinase II subunit alpha (Homo sapiens) (P68400 whole entry, looked up): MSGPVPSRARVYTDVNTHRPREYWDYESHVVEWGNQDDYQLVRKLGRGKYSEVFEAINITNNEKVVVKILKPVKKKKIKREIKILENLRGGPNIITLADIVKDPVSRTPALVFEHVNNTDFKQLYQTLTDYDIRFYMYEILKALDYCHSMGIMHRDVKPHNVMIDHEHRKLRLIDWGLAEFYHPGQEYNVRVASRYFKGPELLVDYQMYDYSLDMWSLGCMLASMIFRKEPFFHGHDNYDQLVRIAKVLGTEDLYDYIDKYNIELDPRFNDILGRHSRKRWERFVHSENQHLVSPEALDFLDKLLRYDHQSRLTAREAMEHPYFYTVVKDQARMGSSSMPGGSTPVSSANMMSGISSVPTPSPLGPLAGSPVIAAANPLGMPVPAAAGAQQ

[5] = molecular target: Casein kinase II subunit alpha (Homo sapiens) (UniProt P68400); conditions: at 1 µM
[6] = molecular target: T2, Inhibitor of nuclear factor kappa-B kinase subunit alpha (Homo sapiens) (UniProt O15111); conditions: at 0.1 µM
T2 sequence (whole entry): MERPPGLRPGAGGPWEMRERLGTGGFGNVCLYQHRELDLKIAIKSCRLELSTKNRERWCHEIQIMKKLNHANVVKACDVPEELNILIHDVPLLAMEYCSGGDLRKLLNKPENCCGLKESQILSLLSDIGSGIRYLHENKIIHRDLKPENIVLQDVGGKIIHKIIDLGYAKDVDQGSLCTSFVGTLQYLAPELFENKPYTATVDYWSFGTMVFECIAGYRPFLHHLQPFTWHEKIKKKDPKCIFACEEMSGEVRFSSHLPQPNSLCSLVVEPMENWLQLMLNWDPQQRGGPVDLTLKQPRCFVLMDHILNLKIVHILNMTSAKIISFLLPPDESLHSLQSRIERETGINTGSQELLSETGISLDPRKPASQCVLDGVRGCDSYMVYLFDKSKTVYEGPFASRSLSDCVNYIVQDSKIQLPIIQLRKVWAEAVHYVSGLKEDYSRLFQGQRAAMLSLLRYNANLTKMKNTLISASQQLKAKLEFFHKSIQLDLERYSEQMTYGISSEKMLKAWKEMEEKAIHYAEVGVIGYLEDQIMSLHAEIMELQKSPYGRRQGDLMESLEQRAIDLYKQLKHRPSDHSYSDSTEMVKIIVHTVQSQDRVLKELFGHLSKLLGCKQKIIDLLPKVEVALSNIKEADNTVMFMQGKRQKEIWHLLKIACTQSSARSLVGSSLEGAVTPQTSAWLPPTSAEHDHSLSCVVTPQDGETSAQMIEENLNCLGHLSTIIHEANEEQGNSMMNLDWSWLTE

[7] = molecular target: T2, Inhibitor of nuclear factor kappa-B kinase subunit alpha (Homo sapiens); conditions: at 1 µM
[8] = molecular target: T3, Inhibitor of nuclear factor kappa-B kinase subunit beta (Homo sapiens) (UniProt O14920); conditions: at 0.1 µM
T3 sequence (whole entry): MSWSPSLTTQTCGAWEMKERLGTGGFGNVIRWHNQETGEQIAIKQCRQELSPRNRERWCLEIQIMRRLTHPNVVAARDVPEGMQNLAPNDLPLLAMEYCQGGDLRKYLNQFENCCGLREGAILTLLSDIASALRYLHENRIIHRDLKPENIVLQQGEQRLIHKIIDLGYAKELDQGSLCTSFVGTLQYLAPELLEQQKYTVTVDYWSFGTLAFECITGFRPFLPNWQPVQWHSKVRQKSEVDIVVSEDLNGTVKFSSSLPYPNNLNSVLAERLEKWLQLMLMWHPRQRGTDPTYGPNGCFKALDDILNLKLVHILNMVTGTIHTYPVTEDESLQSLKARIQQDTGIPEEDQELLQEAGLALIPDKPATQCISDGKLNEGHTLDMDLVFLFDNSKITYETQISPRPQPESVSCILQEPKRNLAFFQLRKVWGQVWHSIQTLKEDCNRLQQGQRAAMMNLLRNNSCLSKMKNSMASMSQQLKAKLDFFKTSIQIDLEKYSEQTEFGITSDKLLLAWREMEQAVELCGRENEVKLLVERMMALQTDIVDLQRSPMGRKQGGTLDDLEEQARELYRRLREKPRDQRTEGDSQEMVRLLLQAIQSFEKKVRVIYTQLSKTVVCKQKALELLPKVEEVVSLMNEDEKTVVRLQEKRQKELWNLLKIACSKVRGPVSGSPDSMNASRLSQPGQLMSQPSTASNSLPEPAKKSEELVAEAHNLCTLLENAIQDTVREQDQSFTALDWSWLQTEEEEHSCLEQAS

[9] = molecular target: T3, Inhibitor of nuclear factor kappa-B kinase subunit beta (Homo sapiens); conditions: at 1 µM
[10] = molecular target: T4, Inhibitor of nuclear factor kappa-B kinase subunit epsilon (Homo sapiens) (UniProt Q14164); conditions: at 0.1 µM
T4 sequence (whole entry): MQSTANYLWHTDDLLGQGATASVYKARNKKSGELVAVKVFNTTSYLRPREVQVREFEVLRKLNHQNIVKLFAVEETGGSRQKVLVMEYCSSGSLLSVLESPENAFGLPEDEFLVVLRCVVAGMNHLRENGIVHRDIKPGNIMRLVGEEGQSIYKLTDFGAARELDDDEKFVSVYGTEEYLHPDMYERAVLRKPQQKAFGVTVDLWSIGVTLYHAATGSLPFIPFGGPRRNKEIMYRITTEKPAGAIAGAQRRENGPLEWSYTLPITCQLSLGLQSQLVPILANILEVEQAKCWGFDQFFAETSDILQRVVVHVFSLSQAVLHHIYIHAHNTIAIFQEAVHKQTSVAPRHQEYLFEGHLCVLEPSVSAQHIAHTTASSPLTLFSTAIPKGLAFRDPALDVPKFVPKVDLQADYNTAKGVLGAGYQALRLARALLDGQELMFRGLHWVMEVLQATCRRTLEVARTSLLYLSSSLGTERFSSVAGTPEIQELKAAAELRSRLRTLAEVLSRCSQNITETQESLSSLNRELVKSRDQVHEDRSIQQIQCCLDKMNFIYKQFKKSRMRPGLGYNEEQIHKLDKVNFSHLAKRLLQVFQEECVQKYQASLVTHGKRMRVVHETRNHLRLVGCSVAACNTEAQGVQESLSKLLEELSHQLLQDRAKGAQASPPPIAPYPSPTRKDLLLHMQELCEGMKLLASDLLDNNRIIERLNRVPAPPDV

[11] = molecular target: T4, Inhibitor of nuclear factor kappa-B kinase subunit epsilon (Homo sapiens); conditions: at 1 µM
[12] = molecular target: T5, Serine/threonine-protein kinase Nek1 (Homo sapiens) (UniProt Q96PY6); conditions: at 0.1 µM
T5 sequence (whole entry): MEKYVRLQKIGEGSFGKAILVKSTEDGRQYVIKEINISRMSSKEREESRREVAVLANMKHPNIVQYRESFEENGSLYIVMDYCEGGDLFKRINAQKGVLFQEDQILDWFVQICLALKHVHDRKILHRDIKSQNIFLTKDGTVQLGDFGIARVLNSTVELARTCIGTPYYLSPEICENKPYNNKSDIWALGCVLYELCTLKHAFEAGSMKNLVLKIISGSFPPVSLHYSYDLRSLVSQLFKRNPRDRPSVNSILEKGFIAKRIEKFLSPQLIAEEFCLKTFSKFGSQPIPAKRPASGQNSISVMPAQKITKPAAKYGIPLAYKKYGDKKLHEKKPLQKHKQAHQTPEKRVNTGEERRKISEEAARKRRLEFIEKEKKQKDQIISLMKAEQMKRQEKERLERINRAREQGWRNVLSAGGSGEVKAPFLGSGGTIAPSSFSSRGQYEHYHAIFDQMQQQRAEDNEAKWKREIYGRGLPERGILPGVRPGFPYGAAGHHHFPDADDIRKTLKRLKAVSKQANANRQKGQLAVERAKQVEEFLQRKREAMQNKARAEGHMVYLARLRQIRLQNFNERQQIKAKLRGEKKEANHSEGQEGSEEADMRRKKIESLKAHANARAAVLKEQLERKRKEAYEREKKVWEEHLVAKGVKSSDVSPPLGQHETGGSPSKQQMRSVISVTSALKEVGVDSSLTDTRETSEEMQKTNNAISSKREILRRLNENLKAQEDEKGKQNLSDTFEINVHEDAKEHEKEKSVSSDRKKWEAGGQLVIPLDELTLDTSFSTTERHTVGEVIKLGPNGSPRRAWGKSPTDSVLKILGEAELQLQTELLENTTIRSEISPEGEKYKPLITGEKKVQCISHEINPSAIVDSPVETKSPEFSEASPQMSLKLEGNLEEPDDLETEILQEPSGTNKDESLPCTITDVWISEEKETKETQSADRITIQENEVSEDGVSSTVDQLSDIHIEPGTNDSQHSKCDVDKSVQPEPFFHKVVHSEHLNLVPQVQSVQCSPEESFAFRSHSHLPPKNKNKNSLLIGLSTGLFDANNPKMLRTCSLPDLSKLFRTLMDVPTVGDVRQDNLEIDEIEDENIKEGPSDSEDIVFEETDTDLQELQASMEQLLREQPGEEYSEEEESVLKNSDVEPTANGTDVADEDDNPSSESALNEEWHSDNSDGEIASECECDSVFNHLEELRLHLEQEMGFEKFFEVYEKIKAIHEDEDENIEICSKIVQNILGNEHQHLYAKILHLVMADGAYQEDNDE

[13] = molecular target: T5, Serine/threonine-protein kinase Nek1 (Homo sapiens); conditions: at 1 µM
[14] = molecular target: T6, Serine/threonine-protein kinase Nek2 (Homo sapiens) (UniProt P51955); conditions: at 0.1 µM
T6 sequence (whole entry): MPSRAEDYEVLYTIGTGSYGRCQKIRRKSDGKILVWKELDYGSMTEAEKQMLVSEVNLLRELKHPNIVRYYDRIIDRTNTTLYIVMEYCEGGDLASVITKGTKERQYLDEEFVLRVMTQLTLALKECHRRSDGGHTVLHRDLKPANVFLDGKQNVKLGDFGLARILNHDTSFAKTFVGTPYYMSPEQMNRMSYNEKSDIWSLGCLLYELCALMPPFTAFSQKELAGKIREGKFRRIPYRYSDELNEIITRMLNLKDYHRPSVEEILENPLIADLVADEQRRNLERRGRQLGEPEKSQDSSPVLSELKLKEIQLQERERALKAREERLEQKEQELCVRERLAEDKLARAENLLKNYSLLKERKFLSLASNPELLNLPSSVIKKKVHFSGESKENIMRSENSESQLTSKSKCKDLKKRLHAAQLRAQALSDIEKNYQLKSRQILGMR

[15] = molecular target: T6, Serine/threonine-protein kinase Nek2 (Homo sapiens); conditions: at 1 µM
[16] = molecular target: Serine/threonine-protein kinase Nek6 (Homo sapiens) (UniProt Q9HC98); conditions: at 0.1 µM
Sequence of Serine/threonine-protein kinase Nek6 (Homo sapiens) (Q9HC98 whole entry): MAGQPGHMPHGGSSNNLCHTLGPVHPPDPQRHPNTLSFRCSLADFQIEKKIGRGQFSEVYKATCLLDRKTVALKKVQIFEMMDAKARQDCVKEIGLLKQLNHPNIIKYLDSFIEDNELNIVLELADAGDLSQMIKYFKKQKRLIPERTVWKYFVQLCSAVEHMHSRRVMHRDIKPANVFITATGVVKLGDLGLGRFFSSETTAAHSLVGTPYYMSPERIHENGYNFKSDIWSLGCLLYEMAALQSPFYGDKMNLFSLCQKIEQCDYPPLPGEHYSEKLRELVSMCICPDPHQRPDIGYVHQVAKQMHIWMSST

[17] = molecular target: Serine/threonine-protein kinase Nek6 (Homo sapiens) (UniProt Q9HC98); conditions: at 1 µM
[18] = molecular target: Serine/threonine-protein kinase Nek7 (Homo sapiens) (UniProt Q8TDX7); conditions: at 0.1 µM
Sequence of Serine/threonine-protein kinase Nek7 (Homo sapiens) (Q8TDX7 whole entry, looked up): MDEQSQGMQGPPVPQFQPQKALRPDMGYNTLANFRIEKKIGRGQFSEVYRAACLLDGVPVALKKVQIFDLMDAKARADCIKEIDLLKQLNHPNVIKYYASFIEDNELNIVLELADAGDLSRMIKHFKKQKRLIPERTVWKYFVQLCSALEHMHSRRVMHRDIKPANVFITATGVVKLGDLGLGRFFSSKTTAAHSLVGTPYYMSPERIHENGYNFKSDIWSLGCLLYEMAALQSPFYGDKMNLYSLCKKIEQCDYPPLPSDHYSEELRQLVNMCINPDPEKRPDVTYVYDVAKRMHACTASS

[19] = molecular target: Serine/threonine-protein kinase Nek7 (Homo sapiens) (UniProt Q8TDX7); conditions: at 1 µM
[20] = molecular target: T7, Serine/threonine-protein kinase Nek9 (Homo sapiens) (UniProt Q8TD19); conditions: at 0.1 µM;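 further: reported value is the mean percent inhibition of NEK9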
T7 sequence (whole entry): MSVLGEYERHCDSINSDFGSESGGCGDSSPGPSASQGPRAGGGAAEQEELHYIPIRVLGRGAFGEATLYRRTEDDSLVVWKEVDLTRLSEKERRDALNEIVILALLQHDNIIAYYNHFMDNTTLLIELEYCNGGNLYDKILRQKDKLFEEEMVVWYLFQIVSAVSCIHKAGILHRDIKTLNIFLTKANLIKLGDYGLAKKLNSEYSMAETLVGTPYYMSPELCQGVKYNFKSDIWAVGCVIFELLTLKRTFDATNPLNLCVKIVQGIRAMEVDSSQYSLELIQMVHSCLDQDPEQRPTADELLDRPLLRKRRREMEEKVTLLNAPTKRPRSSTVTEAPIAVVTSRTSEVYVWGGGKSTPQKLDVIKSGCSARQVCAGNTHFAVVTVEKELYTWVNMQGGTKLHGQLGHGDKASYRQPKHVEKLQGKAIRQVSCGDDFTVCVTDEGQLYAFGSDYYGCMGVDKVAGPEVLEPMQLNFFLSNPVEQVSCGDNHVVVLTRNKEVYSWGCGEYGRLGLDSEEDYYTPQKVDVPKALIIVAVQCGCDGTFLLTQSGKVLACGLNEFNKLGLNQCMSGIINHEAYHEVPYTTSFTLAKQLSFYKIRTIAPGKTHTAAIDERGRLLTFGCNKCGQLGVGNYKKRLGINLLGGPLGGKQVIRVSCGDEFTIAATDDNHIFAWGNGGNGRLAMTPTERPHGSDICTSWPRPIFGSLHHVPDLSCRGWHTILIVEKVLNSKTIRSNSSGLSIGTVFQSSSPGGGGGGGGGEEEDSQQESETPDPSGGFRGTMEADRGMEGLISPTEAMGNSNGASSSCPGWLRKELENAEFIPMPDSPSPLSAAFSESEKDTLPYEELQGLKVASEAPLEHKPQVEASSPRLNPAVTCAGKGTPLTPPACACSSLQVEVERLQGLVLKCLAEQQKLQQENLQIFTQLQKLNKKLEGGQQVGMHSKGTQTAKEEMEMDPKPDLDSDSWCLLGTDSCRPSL

Sequence of Sphingosine kinase 1 (Homo sapiens) (Q9NYA1 whole entry): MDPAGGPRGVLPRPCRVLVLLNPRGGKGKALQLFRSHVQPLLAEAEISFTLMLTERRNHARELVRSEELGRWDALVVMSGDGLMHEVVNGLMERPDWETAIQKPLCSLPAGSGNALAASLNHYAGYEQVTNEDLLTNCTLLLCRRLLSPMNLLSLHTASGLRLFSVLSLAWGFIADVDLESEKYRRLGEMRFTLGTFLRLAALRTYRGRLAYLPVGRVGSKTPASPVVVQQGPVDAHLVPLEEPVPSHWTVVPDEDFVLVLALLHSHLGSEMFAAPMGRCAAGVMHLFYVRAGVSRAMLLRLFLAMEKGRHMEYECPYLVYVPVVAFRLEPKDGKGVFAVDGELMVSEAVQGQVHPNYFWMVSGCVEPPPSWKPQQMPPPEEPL

Compound: O=C(Nc1n[nH]c2cc(-c3ccccc3)ccc12)C1CC1
- inhibition [1]: 0.1%
- inhibition [2]: -1.1%
- inhibition [3]: -0.92%
- inhibition [4]: 1.99%
- inhibition [5]: 6.38%
- inhibition [6]: 2.61%
- inhibition [7]: 7.25%
- inhibition [8]: 5.63%
- inhibition [9]: 3.54%
- inhibition [10]: 4.3%
- inhibition [11]: 4.27%
- inhibition [12]: 1.53%
- inhibition [13]: 3.2%
- inhibition [14]: 5.82%
- inhibition [15]: 6.37%
- inhibition [16]: 0.8%
- inhibition [17]: -0.52%
- inhibition [18]: 5.67%
- inhibition [19]: 3.1%
- inhibition [20]: 4.27%
